This is part of a sample that, as a whole, favours compounds with a hit. Of some 83,000 tested, about 20% had one in any assay.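 Compound tested at a single concentration for 48 hours in 96-well plates; a percent growth value below 10 was scored as active.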 The source made the active and inactive calls.
tested on: SK-MEL-28 melanoma; assay: NCI-60 one-dose screen, 48 h (100 = growth as untreated, 0 = no growth, -100 = all killed); conditions: 10 µM unless noted
Experimental: Growth inhibition of the SK-MEL-28 human tumor cell line is measured as a screen for anti-cancer activity. Cells are grown in 96 well plates and exposed to the test compound for 48 hours. Compounds are tested at a single concentration, which is 10^-5 M for most compounds. The reported endpoint is percent growth (GI% or GIPRCNT), where numbers from 0 - 100% represent growth inhibition, and numbers from -100% - 0 represent cell death. For example, a value of 40 represents 60% growth inhibition. A value of 0 means no net growth occurred over the course of the experiment. A value of -40 indicates 40% of cells at the beginning of the experiment died by the end of the experiment. A value of -100 means all cells are dead at the end of the experiment.
NCI-60 Human Tumor Cell Lines Screen was performed using the standard one-dose NCI protocol, which is described in more detail at https://dtp.cancer.gov/discovery_development/nci-60/default.htm.
Compounds with GIPRCNT values below 10 were considered active. Activity score was based on GIPRCNT using the following formula: […]
Score is 0 for GIPRCNT values of 100 or above, 50 for GIPRCNT values of 0, and 100 for GIPRCNT values of -100.

Question: How did the growth turn out when `CC(=O)Oc1ccccc1C(=O)[Se]C(=NC1CCCCC1)NC1CCCCC1` was run?
Answer: -89.1% (active)

Question: `CN(C)CCn1c2ccccc2c2nc3ccc([N+](=O)[O-])cc3nc21` was tested. Which growth did it give?
Answer: 8.67% (active)

Question: For `OCC1(CCCc2ccccc2)CCCN(c2nccc3ccccc23)C1` (stereo not given), which growth is on record?
Answer: 32.4% (inactive)

Question: Which growth does the source give for `N#Cc1c(-c2cccc3ccccc23)cc(-c2cccc(OCC(=O)O)c2)[nH]c1=O` here?
Answer: 102% (inactive)

Question: With `O=C(COc1ccc(NC(=O)Nc2ccc(Cl)cc2)cc1)N/N=C/c1ccccc1` as the compound, how does the growth read?
Answer: -84.9% (active)

Question: With `CCOC(=O)COc1c(OC)c(OC)cc2oc(-c3cccc(C(=O)Nc4ccc(Cl)cc4)c3)cc(=O)c12` as the compound, how does the growth read?
Answer: 68.6% (inactive)

Question: With `OCNc1ccc(-n2cnc3cc(-c4ccc(O)cc4)ccc32)cc1C(F)(F)F` as the compound, how does the growth read?
Answer: 27.5% (inactive)

Question: How did the growth turn out when `COc1cccc(/C=C/C(=O)c2ccc(OC)c(S(N)(=O)=O)c2)c1` was run?
Answer: 60.8% (inactive)

Question: Which growth does the source give for `Cn1cc(-c2cc3nc(-c4c[nH]c5ccc(Cl)cc45)cc(N)n3n2)c2ccccc21` here?
Answer: -97.4% (active)

Question: Which growth does the source give for `COc1cc(-c2ccc(/C=N/NC(=O)c3[nH]c4ccc(Br)cc4c3-c3ccccc3)o2)cc(OC)c1OC` here?
Answer: 86.8% (inactive)

Question: How did the growth turn out when `COc1ccc(-c2ccc(SCC(=O)Nc3ccc(S(N)(=O)=O)cc3Br)nn2)cc1` was run?
Answer: 99.2% (inactive)

Question: `CCN(CC)c1ccc(/C=N/Nc2nc(-c3ccc(C)cc3)cs2)c(O)c1` was tested. Which growth did it give?
Answer: 95% (inactive)

Question: `Cc1ccc(/C=C/c2n(Cc3ccc4ccccc4c3)c3ccccc3[n+]2Cc2ccc3ccccc3c2)cc1` was tested. Which growth did it give?
Answer: -92.3% (active)

Question: `O=C1N/C(=N\c2nccs2)S/C1=C\C=C/c1ccccc1` was tested. Which growth did it give?
Answer: 18% (inactive)

Question: Which growth does the source give for `O=c1[nH]c2ccccc2cc1CSc1nccc(-c2ccc3ccccc3c2)n1` here?
Answer: 86.3% (inactive)

Question: Which growth does the source give for `CC1(C)CC[C@]2(C(=O)Nc3ccc(Br)cc3)CC[C@]3(C)C(=CCC4[C@@]5(C)C[C@@H](O)[C@H](O)[C@@](C)(CO)C5CC[C@]43C)C2C1` (stereo not given in full) here?
Answer: 32.1% (inactive)

Question: `CC(C)c1ccc2c(N)c(C(=O)Nc3cccc(C(F)(F)F)c3)sc2n1` was tested. Which growth did it give?
Answer: 80.2% (inactive)

Question: How did the growth turn out when `O=C(Cn1c(/C=C/c2ccccc2)nc2ccccc2c1=O)Nc1ccc(Cl)cc1` was run?
Answer: 108% (inactive)

Question: With `O=C(COc1ccc(NC(=O)Nc2ccc(Cl)c(Cl)c2)cc1)N=Nc1c(O)[nH]c2ccc(Cl)cc12` as the compound, how does the growth read?
Answer: -81.4% (active)

Question: For `COc1c(F)ccc(C(=O)Nc2ccc3nc(NC(=O)C4CCCN(S(=O)(=O)C5CC5)C4)sc3c2)c1F` (stereo not given), which growth is on record?
Answer: 56.2% (inactive)

Question: How did the growth turn out when `S=C(Nc1ccc(OCc2nc3ccccc3[nH]2)cc1)NC1CCCCC1` was run?
Answer: 85.2% (inactive)

Question: For `O=C(N1c2ccccc2Sc2ccccc21)n1ccc2cccnc21`, which growth is on record?
Answer: 76.9% (inactive)

Question: With `CC(C)CSc1nc(NCCc2c[nH]c3ccccc23)c(C#N)c(-c2ccc(Cl)cc2)n1` as the compound, how does the growth read?
Answer: 72.1% (inactive)

Question: How did the growth turn out when `COc1ccc(-c2nc3cc(C)ccc3n2CC(=O)N=Nc2c(O)[nH]c3ccc(Cl)cc23)cc1` was run?
Answer: -67.6% (active)

Question: How did the growth turn out when `CCCCOc1ccc(NC(=O)c2sc3nc(C)ccc3c2N)cc1` was run?
Answer: 50.7% (inactive)

Question: With `COc1c(F)ccc(C(=O)Nc2ccc3nc(NC(=O)C4CCCN(S(=O)(=O)c5cccc(Br)c5)C4)sc3c2)c1F` (stereo not given) as the compound, how does the growth read?
Answer: 97.8% (inactive)

Question: Which growth does the source give for `NS(=O)(=O)c1ccc(-n2cc(-c3cccc(NC(=O)c4cc(N5CCOCC5)cc(C(F)(F)F)c4)c3)nn2)cc1` here?
Answer: 36.9% (inactive)

Question: For `CCN(CC)C(=O)N/C(N)=N/c1nc2ccccc2s1`, which growth is on record?
Answer: 75.4% (inactive)

Question: For `COc1ccccc1C(=O)NN1C(=O)/C(=C/C2=Cc3ccccc3OC2)SC1=S`, which growth is on record?
Answer: 109% (inactive)

Question: Which growth does the source give for `O=C(c1ccc(OCCN2CCOCC2)cc1)C1[C@H](c2ccc(Cl)cc2)[C@@H](c2ccccc2)NC12C(=O)Nc1ccc(Cl)cc12` (stereo not given in full) here?
Answer: 51.7% (inactive)

Question: For `COc1ccc2[nH]cc(-c3nnc(N)nc3-c3c[nH]c4ncc(Br)cc34)c2c1`, which growth is on record?
Answer: 98.9% (inactive)

Question: Which growth does the source give for `O=C(C1=CNC(=S)NC1c1ccc(O)cc1)c1cc2ccccc2oc1=O` (stereo not given) here?
Answer: 118% (inactive)

Question: How did the growth turn out when `Cc1ccc([C@H]2C(C(=O)c3ccc(Cl)cc3)C3(N[C@@H]2c2ccccc2)C(=O)Nc2ccc(Br)cc23)cc1` (stereo not given in full) was run?
Answer: 77.9% (inactive)

Question: For `CC(=O)Nc1cccc(-c2nc3cc(-c4ccc(O)cc4)ccc3n2C)c1`, which growth is on record?
Answer: 27.3% (inactive)

Question: Which growth does the source give for `CC1(C)CC[C@]2(C(=O)O)CC[C@]3(C)C(=CCC4[C@@]5(C)C[C@@H](O)[C@@H]6OC(c7cccc(Br)c7)OC[C@@]6(C)C5CC[C@]43C)C2C1` (stereo not given in full) here?
Answer: 74.2% (inactive)

Question: `Cc1cc2nc3c([nH]c2cc1C)c1ccc(=O)cc1n3CCN(C)C` was tested. Which growth did it give?
Answer: 51.4% (inactive)

Question: How did the growth turn out when `Nc1n[nH]c2cccc(C#Cc3cccc(NC(=O)c4cccc(Cl)c4)c3)c12` was run?
Answer: 42.5% (inactive)

Question: How did the growth turn out when `CCOc1ccc(C(=O)NC(=S)Nc2ccc(S(N)(=O)=O)cc2)cc1` was run?
Answer: 107% [100 µM] (inactive)

Question: Which growth does the source give for `CC1(C)CC[C@]2(C(=O)Nc3ccccc3)CC[C@]3(C)C(=CCC4[C@@]5(C)C[C@@H](O)[C@H](O)[C@@](C)(CO)C5CC[C@]43C)C2C1` (stereo not given in full) here?
Answer: 70.6% (inactive)

Question: `COc1ccc(NC(=O)Cn2c(/C=C/c3cccc([N+](=O)[O-])c3)nc3ccccc3c2=O)cc1` was tested. Which growth did it give?
Answer: 93.7% (inactive)
